Laboratory results reported in PubChem BioAssay (NCI).
About 83,000 compounds went through this panel and 20% of them were active in at least one assay; those are over-represented in the sample as a whole.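 Negative percent growth values reflect cell death: -40 means 40% of the cells present at the start died, and -100 means all died.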 Unmarked numbers belong to inactive results. Activity calls are given as the source filed them. How the source made its calls: active means growth percent below 10; inactive means the rest.

Legend:
Assay in all cases: NCI-60 one-dose screen, 48 h (100 = growth as untreated, 0 = no growth, -100 = all killed)
Details in all cases: 10 µM unless noted
HCT-15 colon = test system: HCT-15 colon
HT29 colon = test system: HT29 colon
SNB-75 CNS = test system: SNB-75 CNS
SNB-19 CNS = test system: SNB-19 CNS
U251 CNS = test system: U251 CNS
PC-3 prostate = test system: PC-3 prostate
SK-MEL-5 melanoma = test system: SK-MEL-5 melanoma
UACC-62 melanoma = test system: UACC-62 melanoma
LOX IMVI melanoma = test system: LOX IMVI melanoma
SK-MEL-28 melanoma = test system: SK-MEL-28 melanoma
EKVX NSCLC = test system: EKVX NSCLC
SN12C renal = test system: SN12C renal
UO-31 renal = test system: UO-31 renal
TK-10 renal = test system: TK-10 renal
ACHN renal = test system: ACHN renal
CAKI-1 renal = test system: CAKI-1 renal
CCRF-CEM leukemia = test system: CCRF-CEM leukemia
MOLT-4 leukemia = test system: MOLT-4 leukemia
A498 renal = test system: A498 renal
SK-MEL-2 melanoma = test system: SK-MEL-2 melanoma

SMILES | growth (HCT-15 colon) | growth (HT29 colon) | growth (SNB-75 CNS) [%] | growth (SNB-19 CNS) [%] | growth (U251 CNS) [%] | growth (PC-3 prostate) [%] | growth (SK-MEL-5 melanoma) | growth (UACC-62 melanoma) [%] | growth (LOX IMVI melanoma) | growth (SK-MEL-28 melanoma) | growth (EKVX NSCLC) [%] | growth (SN12C renal) | growth (UO-31 renal) [%] | growth (TK-10 renal) [%] | growth (ACHN renal) [%] | growth (CAKI-1 renal) [%] | growth (CCRF-CEM leukemia) | growth (MOLT-4 leukemia) | growth (A498 renal) | growth (SK-MEL-2 melanoma) [%]
CN1CCN(Cc2ccc(NC(=O)c3cncc(C#Cc4cnn5cccnc45)c3)cc2C(F)(F)F)CC1 | 4.11% (active) | 17.5% | 62.4 | 29 | 36.2 | 30.8 | 17.7% | 23.8 | -33.3% (active) | 12.1% | 46.6 | 8.93% (active) | 22.3 | 32.8 | 11.2 | 21.6 | 2.51% (active) | 6.57% (active) | – | –
N#Cc1cn(Cc2ccc(Cl)cc2Cl)c(C(=O)c2ccc(Br)cc2)c1N | 94.6% | 102% | 89.6 | 69.5 | 86.1 | 86.9 | 97.5% | 82.8 | 90.1% | 99% | 93.8 | 101% | 81.6 | 101 | 99 | 92.3 | 108% | 98.9% | 86.7% | –
O=C1Nc2ccccc2/C1=C/c1ccc(COCC2CO2)n1-c1ccc(O)cc1 (centres undefined) | 107% | 110% | 95.1 | 97.7 | 99.4 | 101 | 101% | 96 | 79.6% | 106% | 102 | 105% | 89.7 | 104 | 97 | 98.3 | 89.2% | 98.8% | 115% | –
Nc1nc(-c2cccc([N+](=O)[O-])c2)c(N=Nc2ccccc2)s1 | 38.3% | 61.3% | 63.2 | 81.2 | 54.3 | 51.2 | 42.5% | 64 | 53.5% | 65% | 51.8 | 71% | 62.2 | 81.7 | 63.2 | 39.3 | 48.4% | 50.8% | – | –
O=C(Nc1ccc(N=Cc2c(O)[nH]c3ccccc23)cc1)Nc1nccs1 | 29% | 17.9% | 33.4 | 31 | 42 | 68.6 | 26.8% | 24.9 | 35.1% | 61.3% | 34.6 | 68% | 48.4 | 75.7 | 40.7 | 32.9 | – | 32.2% | -7.94% (active) | –
COc1cc(OC)c(S(N)(=O)=O)cc1C(C)=O | 103% | 103% | 130 | 101 | 105 | 94.9 | – | 100 | 105% | 107% | 102 | 97.2% | 97.4 | 94.9 | 107 | 95.6 | 109% | – | – | –
CCCCCc1ccc(S(=O)(=O)Nc2cccc(-c3csc(NC(=O)CCCCCN4CCN(C)CC4)n3)c2)cc1 | -7.05% (active) | 7.36% (active) | – | 72.3 | 26.2 | 50.3 | -66.8% (active) | 63.2 | -83.8% (active) | -18.9% (active) | 71 | 79.8% | 75.9 | 107 | 86.4 | 79.5 | 5.75% (active) | 3.35% (active) | 78.7% | 98.3
COc1ccc(/C=C/C(=O)c2cc(S(N)(=O)=O)c(OC)cc2OC)cc1 | 42.6% | 102% | 71.4 | 81 | 68.7 | 42.9 | – | 76.8 | 52.2% | 40.9% | 92.1 | 61.1% | 72.4 | 92.9 | 81.1 | 63.5 | 55.7% | 71.1% | – | –
